# From PubChem
# MARV entry inh – qHTS for inhibitors of binding or entry into cells for Marburg Virus; Marburg virus pseudotyped entry inhibition, cell reporter; Potency, µM (doses to about 37.8 µM), without a hit: top-dose activity change, negative = inhibition, most hits filed as inhibitors; 300,000 tested, 1.8% active; AID 540276, 2011; calls by dose curve; tested in HEK293 cells; further: potency means the concentration at half of the fitted maximal effect; on the % scale 0 is the no-effect control and ±100 the full control effect
# LASV entry inh – qHTS for Inhibitors of binding or entry into cells for Lassa Virus; AID 540256, 2011; Lassa virus pseudotype entry inhibition, cell reporter; Potency, µM (doses to about 37.9 µM), for inactives: at the highest dose activity change, negative = inhibition, actives largely listed as inhibitors; 300,000 tested, 1.2% active; calls by dose curve; tested in HEK293 cells; further: potency means the concentration at half of the fitted maximal effect; on the % scale 0 is the no-effect control and ±100 the full control effect; nearly all actives have a fitted effect of over 50% in size
# Cycloheximide cs – Cycloheximide Counterscreen for Small Molecule Inhibitors of Shiga Toxin; 300,000 tested, 12% active; max response, %; cell reporter, cycloheximide protein synthesis inhibition counterscreen; AID 2314, 2010; in the data active means max response mostly above about 13%, no sharp cut-off; inactive means mostly below about 14%; further: read at 38.3 µM for the half of the compounds with a filed dose; 0% is about no effect
# VACV mCherry inh – qHTS for Stage-Specific Inhibitors of Vaccinia Orthopoxvirus: mCherry Reporter Primary qHTS; AID 720579, 2013; Vaccinia virus mCherry reporter infection, fluorescence; Potency, µM (series often up to 36.5 µM), for the others: at the top dose activity change, negative = inhibition, usual class: inhibitors; 310,000 tested, 0.63% active; calls by dose curve; tested in A549 cells; further: potency means the concentration at half of the fitted maximal effect; on the % scale 0 is the no-effect control and ±100 the full control effect; nearly all actives have a fitted effect of over 35% in size
# Vaccinia Venus – qHTS for Stage-Specific Inhibitors of Vaccinia Orthopoxvirus: Venus Reporter Primary qHTS. Vaccinia virus Venus reporter expression, fluorescence. 330,000 tested, 0.46% active. AID 720580, 2013. Potency, µM (top dose mostly 36.5 µM), inactives show at the highest dose activity change, negative = inhibition, most hits filed as inhibitors; calls by dose curve; tested in A549 cells; further: potency means the concentration at half of the fitted maximal effect; on the % scale 0 is the no-effect control and ±100 the full control effect; nearly all actives have a fitted effect of over 30% in size
# Shiga toxin inh – A qHTS for Small Molecule Inhibitors of Shiga Toxin | 290,000 tested, 9.2% active | AID 2315, 2010 | inhibition, % at 38.7 µM | Vero cells, Shiga toxin protein synthesis inhibition reporter; in the data active means inhibition mostly above about 28%, no sharp cut-off; inactive means mostly below about 43%; further: 0% is about no effect
# Active calls of the source: *; i = inactive; ? = inconclusive; · = not tested or not shown; + = active, no number; [ ] = another dose, or the depositor's remark. Only a selection was taken, and hits are over-represented in it overall.
SMILES,MARV entry inh,LASV entry inh,Cycloheximide cs,VACV mCherry inh,Vaccinia Venus,Shiga toxin inh
Cc1cc(C(=O)N/N=C2/CC(C)CC(C)(C)C2)c(C)o1 (centres undefined),?,4%,31*,-8%,-16%,77*
O=C(c1cc2ccccc2oc1=O)N1CCN(c2ncccn2)CC1,?,?,34*,-13%,-4%,86*
CNC(=S)N=Nc1c(O)[nH]c2ccccc12,7%,12%,6,i,-18%,17*
COC(=O)c1ccc(Cn2nnc3c(=O)[nH]c(C4CCN(S(=O)(=O)c5cc(C)ccc5C)CC4)nc32)cc1,·,·,-4,·,·,13
Cc1ccc(-c2cn3cccnc3n2)cc1,4%[46.1 µM],·,28*,-18%,-9%,71*
N=c1oc2cc(O)ccc2cc1C(=O)Nc1ccc(F)cc1,8%[46.1 µM],?,27*,i,-5%,43*
FC(F)(F)c1ccc(C2NCCc3sccc32)cc1 (centres undefined),?,4%[46.1 µM],45*,?,-15%,34
CN(C)c1nc(-c2ccc([N+](=O)[O-])cc2)cs1,-2%,-8%,21*,·,-28%,78
Cc1cccc(-n2ccnc2CN2CCN(C(C)C)C(CCO)C2)c1 (centres undefined),-15%[46.1 µM],0%,-3,-3%,-15%,9
COc1ccc(CCNC(=O)Cn2cnc3c(cnn3C(C)(C)C)c2=O)cc1OC,7%,-2%,6,-20%,-13%,-5
Cc1ccc(N/N=C(/Sc2nnnn2-c2ccccc2)C(=O)c2ccccc2)cc1,-5%,-5%,-2,-26%,-17%,-51
COc1cc(C(=O)Nc2ccc3c(c2)Cc2ccccc2-3)cc(OC)c1OC,?,0%,0,-15%,?,-10
CC1CCCCN1C(=O)c1ccc(CS(=O)(=O)Cc2ccccc2)cc1 (centres undefined),-19%,-5%,-3,i,-8%,10
O=C(/C=C/c1c(F)cccc1Cl)Nc1cccnc1,·,·,39*,·,·,·
COc1cccc(/C=C2/SC(=S)N(CCC(=O)N3CCOCC3)C2=O)c1,5µM*,?,-4,?,?,-4
COc1ccc(OC)c(C(=O)c2ccc(C(=O)c3cc(OC)ccc3OC)cc2)c1,-8%,?,-7,-15%,-3%,-17
O=C(CSCc1ccccc1Cl)Nc1ccc(C(=O)O)cc1,16%,9%,0,i,-14%,·
CC(C)(C)SCCNC(=O)Nc1ccccc1,?,?,21*,-3%,-25%,19*
O=C(NCCN1CCCCC1)c1ccc(Cn2c(SCc3ccccc3)nc3cccnc32)cc1,?,·,·,-17%,-4%,·
Cc1cnc(-n2ncc(C(=O)NCc3ccccn3)c2C2CC2)nc1-c1cccs1,·,·,·,-20%,-3%,·
CCCC(=O)n1nc(-c2ccco2)nc1SCc1ccccc1,16%,-10%,43*,-17%,-13%,+
CCc1nnc(N/N=C/c2cccs2)n1N,?,-2%,10,22µM*,?,6
CN(CCCN1CCCCC1)C(=O)CCc1nnc(C2CCCCC2)o1,?,16%,-3,4%,7%,9
Cn1cnnc1Sc1ccc(CN2CCOc3ccc(C4=CCCCC4)cc3C2)o1,·,·,·,-18%,-15%,·
COc1ccc(-c2c(O)c3cc(O)cc(O)c3oc2=O)cc1,·,·,44*,·,·,71*
SMILES,MARV entry inh,LASV entry inh,Cycloheximide cs,VACV mCherry inh,Vaccinia Venus,Shiga toxin inh
CCCCCCCCCCCCCCCC[n+]1ccc(/C=N/O)cc1,4.5µM*,6.5µM*,-2,11µM*,10µM*,-10
CCCCNC(=O)CSc1nnc(NC(C)=O)s1,-4%,6%,-1,·,-20%,52
COc1ccc(CCNC(=O)CSc2c[nH]c3ccccc23)cc1OC,·,·,-3,i,-1%,26
COc1ccc(-n2c(C)c(C)c3c(NCCO)ncnc32)cc1,?,?,33*,-29%,-17%,59*
Cc1ccccc1C(=O)O/N=C(\N)c1ccccc1,?,?,21*,0%,-2%,28
Cn1c(SCC(=O)c2ccccc2)nnc1-c1ccccn1,?,?,53*,-21%,-14%,113*
CCCCOc1ccc(CSc2nc(C)[nH]c2[N+](=O)[O-])cc1[N+](=O)[O-],?,?,15,i,-19%,12
CCN1C(=O)CC(C(C)C)N(C2CCCC2)c2nc(Nc3ccc(C(=O)NC4CCN(C)CC4)cc3OC)ncc21 (centres undefined),·,·,·,?,10µM*,·
